Source: PubChem BioAssay (NMMLSC)
In the library only some 1.2% were active in any assay of this set; here they are far more common.
GSH fluor: compound fluoresces at 488/530 nm on GSH beads; GSH beads flow cytometry, compound fluorescence 488/530 nm; stronger effect = higher value; fluorescence (KMESF) at 10 µM; 0.25% of 190,000 active; AID 1776; in the data active = fluorescence above about 89;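 also: glutathione beads carrying GST-tagged Bcl family fusion proteins plus one bare bead set; values are compound well signal with DMSO vehicle wells as background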
RGS7-Gao reg: human RGS7-Galphao interaction regulation. binding response (% of control), % at 10 µM. Multiplexed bead flow cytometry, RGS7-Galphao binding; actives lie on both sides. P09471. 0.35% of 220,000 active. AID 1439; in the data active = binding response below about 49% or above about 150%; inconclusive = no clear call, values can overlap the other calls; inactive = in between;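 also: fluorescent Galphao held in activated GDP-AlF4 state binding bead-coupled RGS7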
RGS16-Gao: regulators of human RGS16-Galphao interaction; binding response (% of control), % at 10 µM; bead-based flow cytometry RGS16-Galphao binding, fluorescence; actives lie on both sides; AID 1441; 0.38% of 220,000 active;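 also: Galphao activated by GDP with aluminum fluoride before binding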
RGS8-Gao: modulates binding of RGS8 to human Galphao. response (percent of control binding), % at 10 µM. AID 1423. multiplexed bead flow cytometry; actives lie on both sides. 0.34% of 220,000 active. P09471; in the data active = response below about 60% or above about 140%; inactive = in between;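 also: Galphao activated as the GDP aluminium fluoride complex binding bead-coupled RGS8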
Avidin bead fluor: compound fluoresces at 488/530 nm on avidin beads. AID 1775. 0.38% of 220,000 active. fluorescence (KMESF) at 10 µM. compound fluorescence 488/530 nm, flow cytometry; stronger effect = higher value; in the data active = fluorescence above about 47
RGS4-Gao reg: human RGS4-Galphao interaction regulation; Multiplexed bead flow cytometry, RGS4-Galphao binding; actives lie on both sides; binding response (% of control), % at 10 µM; 0.33% of 220,000 active; in the data active = binding response below about 49% or above about 150%; inactive = in between;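 also: fluorescent Galphao activated with aluminum fluoride binding bead-coupled RGS4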
RGS4-Gao HTS: modulates binding between human RGS4 and Galphao; shares compounds with RGS16-Gao; multiplexed bead flow cytometry, RGS–Galpha-o binding; RGS4–Galpha-o binding response, % at 10 µM; 99% of 1,600 active;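 also: fluorescently labeled Galpha-o bound to GDP with aluminium fluoride binding biotinylated RGS beads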
Biotin-avidin: counter-screen: compounds disrupting biotin binding to avidin beads | shares compounds with RGS16-Gao | streptavidin beads, fluorescein-biotin binding, flow cytometry | inhibition, % at 10 µM | 1,700 tested, under 10 active;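 active = inhibition above 50%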;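 also: median green fluorescence of gated singlet beads compared with DMSO control wells; 0% = DMSO wells and 100% = complete loss of bead fluorescence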
RGS8-Gao confirm: confirmation of regulators of human RGS8-Galphao interaction. shares compounds with RGS16-Gao. bead-based flow cytometry RGS8-Galphao binding, fluorescence; actives lie on both sides. binding response (% of control), % at 10 µM. 3% of 1,700 active. AID 1836; in the data active = binding response below about 72% or above about 130%; inactive = in between;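 also: Galphao activated as GDP AlF4 complex before binding bead RGS8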
RGS7-Gao single: RGS7-Galphao interaction regulation, single point confirmation. shares compounds with RGS16-Gao. bead-based flow cytometry RGS7-Galphao binding; actives lie on both sides. response (percent of control binding), % at 10 µM. 7.8% of 1,700 active; in the data active = response below about 75% or above about 130%; inactive = in between;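 also: fluorescent Galphao activated with GDP and aluminum fluoride binding bead-coupled RGS7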
RGS16-Gao single: RGS16-Galphao interaction regulation, single point confirmation | shares compounds with RGS16-Gao | bead-based flow cytometry, RGS16-Galphao binding; actives lie on both sides | response (% of control binding), % at 10 µM | 4% of 1,700 active; in the data active = response below about 74% or above about 130%; inactive = in between;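 also: Galphao activated as the GDP aluminium fluoride complex binding bead-coupled RGS16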
RGS4-Gao confirm: RGS4-Galphao interaction regulation, single point confirmation | shares compounds with RGS16-Gao | 4% of 1,700 active | binding response (% of control), % at 10 µM | RGS4-Galphao binding, multiplexed bead flow cytometry; actives lie on both sides; in the data active = binding response below about 74% or above about 130%; inactive = in between
RGS19-Gao single: confirmation of regulators of human RGS19-Galphao interaction; response (percent of control binding), % at 10 µM; bead-based flow cytometry RGS19-Galphao binding; actives lie on both sides; AID 1841; 5% of 1,700 active; shares compounds with RGS16-Gao; in the data active = response below about 50% or above about 160%; inactive = in between;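 also: 100% = no compound control and 0% = blank background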
Target sequence (P09471 whole entry, looked up): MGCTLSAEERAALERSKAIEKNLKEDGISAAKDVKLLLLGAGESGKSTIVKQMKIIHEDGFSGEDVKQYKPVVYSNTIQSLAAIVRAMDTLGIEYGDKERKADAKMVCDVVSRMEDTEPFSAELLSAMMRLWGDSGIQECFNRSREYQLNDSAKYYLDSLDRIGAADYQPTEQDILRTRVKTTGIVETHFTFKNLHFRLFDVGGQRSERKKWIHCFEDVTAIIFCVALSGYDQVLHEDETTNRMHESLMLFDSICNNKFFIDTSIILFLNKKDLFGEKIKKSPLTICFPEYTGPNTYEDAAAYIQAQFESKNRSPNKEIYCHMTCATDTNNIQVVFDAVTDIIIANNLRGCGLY
Target sequence (P49795 whole entry, looked up): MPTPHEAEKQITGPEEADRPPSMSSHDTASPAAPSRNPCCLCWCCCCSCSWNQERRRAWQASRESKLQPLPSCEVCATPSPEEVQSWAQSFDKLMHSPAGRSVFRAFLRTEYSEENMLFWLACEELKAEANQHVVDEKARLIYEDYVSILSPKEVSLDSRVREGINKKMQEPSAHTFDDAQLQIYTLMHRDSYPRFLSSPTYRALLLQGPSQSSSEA
Starred values were filed as active, the others as inactive; i = inactive; ? = inconclusive; . = not tested or not shown; [ ] = dose if it differs, or a comment. Unless noted, no rule for the calls is given here.

SMILES | GSH fluor | RGS7-Gao reg | RGS16-Gao | RGS8-Gao | Avidin bead fluor | RGS4-Gao reg | Biotin-avidin | RGS8-Gao confirm | RGS7-Gao single | RGS16-Gao single | RGS4-Gao confirm | RGS19-Gao single | others
COC(=O)CCC(=O)NNC(=O)CCCOc1ccc(Cl)cc1Cl | 10 | 102.1 | 101.5 | 104.6 | 13 | 99.8 | . | . | . | . | . | .
COc1ccc(CN2CCN(c3cccc(C)c3C)CC2)cc1OC | 54 | 98.7 | 100.1 | 100.6 | 11 | 100.8 | . | . | . | . | . | .
COc1cc(NC(=O)SC2=NCCS2)cc(OC)c1 | . | ? | 46.7 | 60.1 | 3 | 40.7* | -3.0 | 99.7 | 100.2 | 101.5 | 99.0 | 105.2
c1ccc(SSc2ccccc2)cc1 | 17 | 104.7 | -4.9* | 64.4 | 3 | 100.4 | . | . | . | . | . | . | RGS4-Gao HTS=100.4*
Cc1c(Cl)cccc1NC(=S)N1CCN(Cc2ccccc2)CC1 | 17 | 109.7 | 225.8 | 125.9 | 29 | 107.3 | 2.2 | 102.4 | 105.8 | 101.2 | 100.8 | 93.2
CC12COC3(C(N)=O)CC1CCC32C (stereo not given) | 11 | 107.8 | 114.5 | 104.8 | 9 | 102.7 | . | . | . | . | . | .
O=C1CCCN1c1nccs1 | 10 | 104.7 | 106.2 | 104.9 | 23 | 99.8 | . | . | . | . | . | .
Cc1cc(S(=O)(=O)Nc2cc(C)c(O)c(C)c2)c(C)s1 | 30 | . | . | . | . | . | 1.7 | 99.4 | 94.1 | 96.1 | 100.0 | 73.1
Cc1noc(C)c1C(=O)N1CCCC(C(=O)c2cccc(OC(C)C)c2)C1 (stereo not given) | 11 | 105.3 | 111.5 | 105.1 | 13 | 103.1 | . | . | . | . | . | .
CN(C)/C=N/c1c(C#N)cnn1-c1ccc(C(F)(F)F)cn1 | 23 | 70.1 | -121.6* | 69.7 | 9 | 60.6 | 3.9 | 105.2 | 82.9 | 102.4 | 90.2 | 64.5 | RGS4-Gao HTS=60.6*
COc1ccc(NC(=O)CC2SC(=N)N(c3ccccc3)C2=O)c(OC)c1 (stereo not given) | 16 | 4.1* | -5.4* | 8.2* | -1 | 4.8* | -2.6 | 98.8 | 89.5 | 96.0 | 95.7 | 95.7
CCN(CC)S(=O)(=O)c1ccc(NC(=O)C(OC)c2ccccc2)cc1 (stereo not given) | 37 | . | . | . | . | . | -1.2 | 100.4 | 92.9 | 99.2 | 98.7 | 96.9
O=C(NCc1ccccc1)c1ccc(S(=O)(=O)N2CCCc3ccccc32)cc1 | 14 | 97.6 | 99.2 | 100.4 | 38 | 99.2 | . | . | . | . | . | .
COc1cc(/C=N/NC(=O)CSc2ccccn2)ccc1OC(C)C | . | ? | 102.1 | 100.3 | 8 | 99.9 | . | . | . | . | . | .
CC1(CC(=O)N/N=C/c2ccc(-c3cccc(C(F)(F)F)c3)o2)OCCO1 | 10 | 261.7*[activator] | 204.2*[activator] | 115.1 | 254* | 169.4*[activator] | -0.4 | 98.8 | 98.8 | 100.2 | 102.1 | 108.5
CCCNC(=O)c1onc(CSc2cccc(OC)c2)c1C(=O)NCCC | . | ? | 102.5 | 106.1 | 16 | 108.5 | . | . | . | . | . | .
Nc1nc(-c2c[nH]c3ccccc23)cs1 | 39 | 101.7 | 100.1 | 98.9 | 36 | 99.3 | . | . | . | . | . | .
